VDR inhibitor = blocks the human vitamin D receptor. P11473. VDR-SRC2-3 peptide fluorescence polarization, 2 h. Potency, µM, inactives show max response, negative = inhibition, most hits filed as inhibitors. 400,000 tested, 0.93% active. AID 504847; further: on the % scale 0 is the no-effect control and ±100 the full control effect
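Fluorescence polarization assay of small-molecule disruption of VDR binding to coregulator peptide SRC2-3. Compounds and controls pin-transferred, then read after 2 h incubation at ambient room temperature.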
Mito fusion act = mitochondrial division inhibition or fusion activation; S. cerevisiae fusion-defective mutant growth rescue, CellTiterGlo 48 h; Potency, µM (top dose mostly 46.1 µM), inactives show at the top dose growth rescue (activation), usual class: activators; 320,000 tested, 0.23% active; AID 485298; further: % of control where 0% means no effect; nearly all actives have a fitted effect of over 45% in size
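S. cerevisiae fusion-defective temperature-sensitive mutants (e.g. fzo1-1, mgm1-5) grown 48 h at 37C in YPEG (ethanol/glycerol non-fermentable) medium with 23 nl compound per well; growth rescue read as CellTiterGlo luminescence.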
GLS inh = blocks human kidney-isoform glutaminase activity | 410,000 tested, 0.21% active | Potency, µM (highest dose often 45.5 µM), for inactives: top-dose activity change, negative = inhibition, actives largely listed as inhibitors | GLS enzymatic activity, qHTS titration; further: on the % scale 0 is the no-effect control and ±100 the full control effect
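Read-out is an Amplex red fluorescence increase coupled through glutamate oxidase and HRP, measured before and after 30 min room-temperature incubation. hKGA is in 45 mM KH2PO4 (pH 8.2) with 0.02% Tween-20; glutamine added as 1mM solution.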
GCN5L2 inh = inhibitors of human GCN5L2 histone acetyltransferase; AID 504327; 390,000 tested, 0.21% active; Potency, µM (series often up to 58.9 µM), for the others: at the top dose activity change, negative = inhibition, actives largely listed as inhibitors; GCN5L2 HAT assay, ThioGlo1 CoA-SH fluorescence; Q92830; further: on the % scale 0 is the no-effect control and ±100 the full control effect
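GCN5L2 (20 nM) in 50mM HEPES pH 7.5, 0.1mM EDTA, 0.01% Tween-20 preincubated 15 min with compounds at room temperature. Reaction started with H3(1-25) 75uM, acetyl-CoA 70uM, ThioGlo1 50uM; CoA-thiol fluorescence (Ex340/Em540) read at 0 and 20 min.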
PKM2 act = activators of human pyruvate kinase M2 | Potency, µM (highest dose often 57.5 µM), for inactives: top-dose activation, hits mostly activators | purified PKM2, Kinase-Glo ATP luminescence, activation; response scale: 0% is enzyme alone, no compound | P14618 | 260,000 tested, 0.34% active; further: on the % scale 0 is the no-effect control and ±100 the full control effect; nearly all actives have a fitted effect of over 55% in size
Target sequence (P14618 whole entry, looked up): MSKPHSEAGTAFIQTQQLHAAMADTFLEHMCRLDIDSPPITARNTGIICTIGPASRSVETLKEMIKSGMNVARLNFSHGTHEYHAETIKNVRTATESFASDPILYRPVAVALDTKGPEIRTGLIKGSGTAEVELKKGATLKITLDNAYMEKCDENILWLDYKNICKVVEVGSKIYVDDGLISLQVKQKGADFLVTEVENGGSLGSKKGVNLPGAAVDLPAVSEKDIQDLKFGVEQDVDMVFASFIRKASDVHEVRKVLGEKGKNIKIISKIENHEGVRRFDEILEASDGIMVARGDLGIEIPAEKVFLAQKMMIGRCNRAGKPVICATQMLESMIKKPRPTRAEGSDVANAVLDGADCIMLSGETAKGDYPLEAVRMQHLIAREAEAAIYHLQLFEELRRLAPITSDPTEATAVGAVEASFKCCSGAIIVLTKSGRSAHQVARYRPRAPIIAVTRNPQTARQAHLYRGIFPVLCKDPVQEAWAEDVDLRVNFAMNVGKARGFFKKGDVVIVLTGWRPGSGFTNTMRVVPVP
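ATP formation by purified human PK-M2, quantified via coupled luciferase luminescence after 1 h at room temperature with 0.1 mM ADP and 0.5 mM PEP final.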
PLK1 PBD inh = blocks phosphopeptide binding to human PLK1 polo-box domain. P53350. AID 720504. Plk1 PBD binding of FITC phosphopeptide, fluorescence polarization. Potency, µM, without a hit: max response, negative = inhibition, most hits filed as inhibitors. 360,000 tested, 2.8% active; further: series mostly up to about 57 µM; on the % scale 0 is the no-effect control and ±100 the full control effect; nearly all actives have a fitted effect of over 65% in size
An asterisk follows results filed as active; [ ] = dose if it differs, or a comment. Hits are enriched below; roughly 3.4% of the tested compounds scored in any of these assays. The call rests on the fitted dose curve; in most records, active means well fitted curve in the direction sought with a large enough effect; inconclusive means small, poorly fitted or top-dose-only effect, or another doubt; inactive means no such curve, though single readings can be large; an effect the other way counts as inactive or inconclusive. Potency means the concentration at half of the fitted maximal effect.

Screening COc1cc(NS(=O)(=O)c2ccc(NC(=S)Nc3ccccc3)cc2)nc(OC)n1 returned VDR inhibitor 9.5%, Mito fusion act -1.8%, GLS inh 14.9%, GCN5L2 inh inconclusive, PKM2 act -0.5% and PLK1 PBD inh -5.2%.
For O=C(O)CC(NC(=S)NCc1ccccc1)C(=O)O (stereo not drawn) the results were VDR inhibitor 0.7%, Mito fusion act -15.9%, GLS inh -1.7%, GCN5L2 inh 82.8%, PKM2 act 20.7% and PLK1 PBD inh -7.3%.
For N#CC1=C(N)SC2(CCCCC2)SC1c1ccccc1 (stereo not drawn) the results were VDR inhibitor -28.9%, Mito fusion act 1.9%, GLS inh 11.6%, GCN5L2 inh inconclusive, PKM2 act -1.9% and PLK1 PBD inh 21.2µM*.
O=C(CCc1nnc2n(Cc3ccc(F)cc3)c(=O)c3ccccc3n12)N1CCN(c2ccccn2)CC1 was read as VDR inhibitor -5.2%, Mito fusion act 12.6µM*, GLS inh -8.9%, GCN5L2 inh -3.4% and PLK1 PBD inh 3.7%.
For CCOC(=O)c1ccccc1NC(=O)c1nn(C)c2c1COc1ccccc1-2 the results were VDR inhibitor 0.2%, GLS inh -5.8% and GCN5L2 inh -8.3%.
For CC(=O)N1c2ccc(S(=O)(=O)NCC3CCC(C(=O)Nc4cc(C)ccn4)CC3)cc2CC1C (stereo not drawn) the results were VDR inhibitor -9.5%, Mito fusion act 2.9%, GLS inh 2.6%, GCN5L2 inh -13.0% and PLK1 PBD inh -7.9%.
For O=c1cc2c(nn1Cc1ccc(F)cc1)-c1ccccc1CC2 the results were VDR inhibitor -10.7%, Mito fusion act 12.6µM*, GLS inh 0.1%, GCN5L2 inh 1.7%, PKM2 act 3.6% and PLK1 PBD inh -10.8%.
Screening COc1cccc(CNCCNC(=O)c2ccco2)c1OC returned VDR inhibitor -12.8%, Mito fusion act 0.0%, GLS inh -4.3%, GCN5L2 inh -0.1%, PKM2 act -6.9% and PLK1 PBD inh 18.9µM*.
Screening CC1CCc2c(sc3ncnc(SCC(=O)N(C)C4CCS(=O)(=O)C4)c23)C1 (stereo not drawn) returned VDR inhibitor -6.3%, GLS inh -3.0%, GCN5L2 inh 0.8% and PLK1 PBD inh 26.7µM*.
For C=CCN1C=C2C(=O)C(C)(OC(=O)CCC(=O)OC)C(=O)C(Br)=C2C=C1c1ccc(OC)cc1 (stereo not drawn) the results were VDR inhibitor inconclusive, Mito fusion act 3.2%, GLS inh -1.0%, GCN5L2 inh -2.2%, PKM2 act -0.9%[11.5 µM] and PLK1 PBD inh inconclusive.
Cn1c2ccccc2c(=O)c2ccc(NCCc3cccs3)cc21 was read as VDR inhibitor -9.9%, GLS inh 2.4%, GCN5L2 inh 10µM* and PLK1 PBD inh 1.7%.
Screening NC(=O)CSc1nc2ccc([N+](=O)[O-])cc2[nH]1 returned VDR inhibitor -2.9%, Mito fusion act 14.1µM*, GLS inh 8.8%, GCN5L2 inh -9.0%, PKM2 act 10.6% and PLK1 PBD inh -15.7%.
Screening O=C1c2ccccc2C(=O)N1c1ccc(S(=O)(=O)N2CCOCC2)cc1 returned VDR inhibitor 3.0%.
For CCOC(=O)C1Nc2ccc(C(F)(F)F)cc2C2c3ccccc3CC12 (stereo not drawn) the results were VDR inhibitor 50.1µM*, GLS inh -3.6% and PLK1 PBD inh -8.3%.
`COc1ccc(-c2nc3ccccc3s2)cc1O` gave VDR inhibitor -3.3%, Mito fusion act 9.7%, GLS inh 57.8%, GCN5L2 inh -9.0%, PKM2 act -21.8% and PLK1 PBD inh 23.8µM*.
C=CCN1C(=O)/C(=C2/Sc3ccccc3N2CCCS(=O)(=O)O)SC1=S was read as VDR inhibitor 0.9%, Mito fusion act 1.4%, GLS inh inconclusive, GCN5L2 inh -19.4%, PKM2 act -0.5% and PLK1 PBD inh 10.6µM*.

Assay outcomes deposited in PubChem BioAssay by National Center for Advancing Translational Sciences (NCATS).
